Consider 57 compounds from PubChem BioAssay AID504848 (National Center for Advancing Translational Sciences (NCATS), 2011).

Structures are written as SMILES. Screen size: about 2,300 compounds; about 1,400 (61%) were called active. Inconclusive results (about 29%) are left out. The call rests on the fitted dose curve; in most records, active means well fitted inhibition curve with a large enough effect; inconclusive means small, poorly fitted or top-dose-only effect, or effect the other way; inactive means no such curve, though single readings can be large or run the other way. The set was probably picked from earlier hits. Some of the results follow.
On the % scale 0 is the no-effect control and ±100 the full control effect; potency means the concentration at half of the fitted maximal effect.

The nature of this test: Confirmation screen for delayed death inhibitors of the malarial parasite plastid, 96 hour incubation. Further: nearly all actives have a fitted effect of over 60% in size. As to conditions: P. falciparum luciferase growth in erythrocytes; series mostly up to 28.7 µM; activity change, negative = inhibition: at the top concentration. From the text: The goal of this screen is to discover new antimalarial compounds that act by inhibiting the development of the apicoplast in the malarial parasite Plasmodium falciparum. The biochemical processes that make this organelle essential for erythrocytic stage parasites are not well understood. However, antibiotics, such as azithromycin and tetracycline, which target the apicoplast translational machinery, have a potent antimalarial effect. […] We have developed a cell-based assay that measures parasite growth based on the expression of an integrated copy of a firefly luciferase reporter. To detect small molecules that cause this "delayed death phenotype, erythrocytes infected with the luciferase-expressing parasites were incubated with compounds for either one or two generations, corresponding to 48 and 96 hours, respectively. Compounds that inhibit parasite growth in the second generation, but not the first, should be enriched in antimalarials that target the apicoplast. Growth inhibition is detected by a decrease in luciferase activity. MLPCN Grant: R21 NS059500 Assay Provider: David Fidock and Eric Ekland, Columbia University Keywords: NIH Roadmap, MLPCN, MLI, MLSMR, qHTS, NCGC, qHTS, malaria, luciferase, viability
Four microliters of culture medium (RPMI 1640 with 0.5% w/v Albumax (GIBCO), 24 mM sodium bicarbonate and 10 ug/mL gentamycin) were dispensed by a Multi-drop Combi into white solid 1536-well plates (Grenier) and 23 nL compound was added by a pin tool. Four microliters of infected erythrocytes (2% hematocrit, 0.1% parasitemia final concentration) in culture medium were dispensed and the plates incubated for 96 hours at 37 C in 5% CO2. Two microliters of luciferase detection reagent was added and luminescence was detected by a ViewLux (PerkinElmer) reader
Regarding `Cc1occc1C(=O)NC1CCCN(Cc2ccc(CC(C)C)cc2)C1` (configuration not stated), the Potency was 12.6 µM (active).
Still for that read-out and setting: the same measure for `Cn1nnnc1Sc1ncnc2scc(-c3cccs3)c12`: 8.91 µM (active).
For the compound `CCC1CCC(C(=O)NC(CCSC)C(=O)NCCN(CC(C)C)CC(C)C)CC1` (configuration not stated), the Potency was 7.08 µM (active).
On the same count and under the same terms, as for `O=C(Nc1nnc(Cc2ccc(F)cc2)s1)Nc1ccccc1F`, the figure is 12.6 µM (active).
As to `Cc1oc(-c2ccccc2F)nc1CS(=O)(=O)CC(=O)NCCCN1CCN(C)CC1`, the “activity change, negative = inhibition” value was -10.7% (inactive).
Regarding `COc1ccc(/C=C/C(=O)c2ccc(NS(=O)(=O)c3ccc(C)cc3)cc2)cc1O`, the Potency was 7.08 µM (active).
Same read-out and setting: the same measure for `O=C1c2cccc3cc([N+](=O)[O-])cc(c23)C(=O)N1CCN1CCCC1`: 12.6 µM (active); for `CCC(=O)NC(=S)Nc1ccc(NC(=O)c2ccc(C)c([N+](=O)[O-])c2)cc1`: 10 µM (active).
For `Cc1ccccc1-n1c(SCC(=O)c2c(N)n(C3CC3)c(=O)[nH]c2=O)nnc1N1CCOCC1`, the Potency is 7.94 µM (active).
As for `COC(=O)COc1ccc2c(=O)c(-c3ccccc3OC)coc2c1`, the “activity change, negative = inhibition” value was -27.7% (inactive).
With `O=C(/C=C/c1cccs1)Nc1sc2c(c1C(=O)O)CCCC2`, the “activity change, negative = inhibition” value is 1.27% (inactive).
Take `Cc1cccc(CSc2cccc3cccnc23)c1`: the Potency is 12.6 µM (active).
Consider `Cc1cc(C)nc(SCc2nnc(SCC(=O)Nc3nc(-c4ccccc4)cs3)n2C)n1`, for which the Potency was 14.1 µM (active).
On the same count and under the same terms, the same measure for `C(=C\c1nc(N2CCCCCC2)c2ccccc2n1)/c1ccccc1`: 6.31 µM (active); for `COc1ccc(OC)c(CCNC(=O)CCn2nc(C)c3c(C)n(-c4ccccc4)nc3c2=O)c1`: 5.62 µM (active).
`CCOc1ccc2c(c1)C(N(CCN1CCOCC1)C(=O)Nc1ccccc1)CC(C)(C)O2` (configuration not stated): the Potency was 10 µM (active).
Regarding `Cc1cc(C(=O)OC(C)C(=O)Nc2nc(-c3ccccc3)cs2)c(C)o1` (configuration not stated), the “activity change, negative = inhibition” value is -14.6% (inactive).
Regarding `Cn1nccc1C(=O)N1CCc2c([nH]c3ccccc23)C1c1ccc(F)cc1` (configuration not stated), the Potency was 6.31 µM (active).
The same measure, in the same setting: as for `CC(C)CNC(=O)C(=O)Nc1cc2c3c(c1)C(C)C(=O)N3CCC2` (configuration not stated), the figure is 14.1 µM (active); as for `O=C(Nc1ccccc1N1CCOCC1)c1cccc(S(=O)(=O)N2CCOCC2)c1`, 11.2 µM (active); as for `O=[N+]([O-])c1ccc(-c2c(-c3ccccc3)ncc3ccc(F)cc23)cc1`, 12.6 µM (active).
On the same count and under the same terms, as for `COc1ccc(-c2cc(CNC(=O)CCl)on2)cc1`, the figure is 1.41 µM (active); as for `CCOC(=O)N1CCN(CC(=O)c2ccc(O)cc2O)CC1`, 17.8 µM (active); as for `Cc1cc(=O)n2nc(N3CCC(C(=O)NCCc4ccc(Cl)cc4)CC3)sc2n1`, 10 µM (active).
The same measure, in the same setting: as for `Cc1cccc(NC(=O)COC(=O)c2cccc3c2C(=O)c2ccccc2C3=O)c1C`, the figure is 12.6 µM (active); as for `Clc1cccc(CN2CCc3c([nH]c4ccccc34)C2)c1`, 12.6 µM (active); as for `Cc1ccc(OCCSCc2nnc(NC(=O)Nc3cccc(Cl)c3)s2)cc1`, 2 µM (active).
`CCNC(=O)NC(=O)C(C)OC(=O)c1oc2ccccc2c1CSC1CCCCC1` (configuration not stated): the “activity change, negative = inhibition” value was -18.8% (inactive).
Regarding `COc1ccc(Nc2cccc(Cl)c2)c(C(=O)O)c1`, the “activity change, negative = inhibition” value was -20.8% (inactive).
For the compound `CCOC(=O)c1ccc(NC(=O)c2c(Cl)cc(C)nc2C)cc1`, the Potency was 12.6 µM (active).
Turning to `CCc1ccc(Nc2n[n+](-c3ccccc3)c(-c3cccc(Cl)c3Cl)s2)cc1`, the Potency is 2.82 µM (active).
The same measure, in the same setting: as for `CCOc1ccc(CCNC(=O)CCCn2nc(C)c3c(C)n(-c4ccccc4)nc3c2=O)cc1`, the figure is 11.2 µM (active).
With `NC(=S)Nn1c(-c2ccccc2)nc2ccccc2c1=O`, the “activity change, negative = inhibition” value is 24.6% (inactive).
On to `Cn1c(=O)c(=O)n(C)c2cc(N3CCCCC3)c(NS(=O)(=O)c3ccc(Br)cc3)cc21`, for which the Potency was 12.6 µM (active).
Same read-out and setting: as for `Cc1ccc(NC2CCCN(C(=O)CSc3ccncc3)C2)cc1C` (configuration not stated), the figure is 12.6 µM (active).
The same measure, in the same setting: as for `CCN1CCN(c2ccc(NC(=O)c3ccc([N+](=O)[O-])o3)cc2Cl)CC1`, the figure is 7.94 µM (active); as for `O=C1/C(=C/c2ccc(Cl)cc2)SC(=S)N1CCC(=O)N1CCCCC1CCO` (configuration not stated), 12.6 µM (active); as for `CCOc1ccccc1NC(=O)NC1Cc2ccccc2C1`, 12.6 µM (active).
On the same count and under the same terms, as for `CCOc1ccc(C(C)=O)cc1COc1ccc(-c2nnco2)cc1`, the figure is 11.2 µM (active).
Regarding `CN(C(=O)c1cc([N+](=O)[O-])ccc1NCc1cccnc1)c1ccccc1`, the Potency was 11.2 µM (active).
Still for that read-out and setting: the same measure for `Cc1ccc(OCCn2cc(C(=S)N3CCCC3)c3ccccc32)cc1C`: 14.1 µM (active); for `CC(=O)/C=C1/C(=O)Nc2ccccc21`: 12.6 µM (active); for `COc1cccc(-c2sc3ccc(OC)cc3c2-c2cc(F)cc(OC)c2)c1`: 10 µM (active).
On the same count and under the same terms, as for `COc1ccc(/C=C2\CC/C(=C\c3ccc(OC)c(OC)c3)C2=O)cc1OC`, the figure is 14.1 µM (active); as for `Cc1[nH]c(=O)[nH]c(=O)c1S(=O)(=O)N1CCCC(C(=O)N2CCN(c3cccc(C(F)(F)F)c3)CC2)C1` (configuration not stated), 8.91 µM (active).
For `COc1ccc(CNc2ncc(-c3ccc(Cl)cc3)n2C)c(OC)c1OC`, the Potency is 12.6 µM (active).
Regarding `CCC1=C/C(=C/c2sc3ccccc3[n+]2CC)CC(C)(C)C1`, the Potency is 0.355 µM (active).
Still for that read-out and setting: as for `Cc1ccc(-c2nc(-c3cccnc3)sc2CC(=O)Nc2ccc(C)c(Cl)c2)cc1`, the figure is 4.47 µM (active); as for `Cc1[nH]c(C)c(C(=O)/C=C/c2ccc([N+](=O)[O-])cc2)c1C`, 7.94 µM (active); as for `Cc1ccccc1NC(=O)CCCn1nc(C)c2c(C)n(-c3ccccc3)nc2c1=O`, 10 µM (active).
The same measure, in the same setting: the same measure for `O=C(CCNC(=O)c1ccc(Cl)cc1)NC1CCCc2ccccc21` (configuration not stated): 12.6 µM (active); for `Clc1ccc(-c2c[n+](Cc3ccc(Br)cc3)c3n2CCCCC3)cc1`: 0.0251 µM (active).
Take `CN1CC2=Cc3ccccc3OC23Oc2ccccc2C=C3C1`: the Potency is 3.16 µM (active).
Still for that read-out and setting: the same measure for `Cc1cccc(N(Cc2ccccc2)C(=O)CSC(C)C(=O)Nc2cc(C)on2)c1` (configuration not stated): 8.91 µM (active); for `CC(C)(C)c1ccc(C(=O)Nc2sc3c(c2C(=O)O)CCC3)cc1`: 10 µM (active); for `CCN(CC)CCOC(=O)c1ccc(NC(=O)C(C)NC(=O)C23CC4CC(CC(C4)C2)C3)cc1` (configuration not stated): 12.6 µM (active).
Regarding `O=C(/C=C/c1ccncc1)c1ccc(NC(=O)c2ccccc2F)cc1`, the Potency is 12.6 µM (active).
